# Screens: PubChem, National Center for Advancing Translational Sciences (NCATS)
# This is a sample that favours compounds with a hit; in the whole collection about 3.3% have one here.
# LmPK inhibitor = blocks Leishmania mexicana pyruvate kinase activity. purified LmPK, Kinase-Glo ATP luminescence, 1 h. Potency, µM (doses to about 57.5 µM), inactives show at the highest dose activity change, negative = inhibition, usual class: inhibitors. 0.37% of 290,000 active
# Target sequence (Q27686 whole entry, looked up): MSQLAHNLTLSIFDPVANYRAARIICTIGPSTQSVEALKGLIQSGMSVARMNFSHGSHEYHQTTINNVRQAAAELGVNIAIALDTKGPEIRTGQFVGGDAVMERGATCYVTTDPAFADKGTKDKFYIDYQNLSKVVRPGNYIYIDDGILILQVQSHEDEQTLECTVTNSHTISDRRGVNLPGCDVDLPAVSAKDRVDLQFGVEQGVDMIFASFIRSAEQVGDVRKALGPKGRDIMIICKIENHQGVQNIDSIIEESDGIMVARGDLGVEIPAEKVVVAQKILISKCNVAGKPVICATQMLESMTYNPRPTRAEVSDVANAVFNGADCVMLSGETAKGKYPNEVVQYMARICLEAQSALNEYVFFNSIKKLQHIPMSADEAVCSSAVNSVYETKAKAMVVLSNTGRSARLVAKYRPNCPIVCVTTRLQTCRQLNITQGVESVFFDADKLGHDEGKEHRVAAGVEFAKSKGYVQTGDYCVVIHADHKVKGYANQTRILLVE
#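 Screened at intermediate enzyme activity to detect both inhibitors and activators: LmPK at 0.1 nM, with a 0.5 nM enzyme column as activation reference. PEP 0.5 mM, ADP 0.1 mM; ATP detected by luminescence after 1 h.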
# FBPA Giardia inh = inhibitors of Giardia lamblia fructose-1,6-bisphosphate aldolase | Potency, µM (doses to about 59.6 µM), for inactives: at the top dose activity, negative = inhibition, most hits filed as inhibitors | purified Giardia FBPA | A8B2U2 | AID 2451 | 0.71% of 290,000 active; also: nearly all actives have a fitted effect of over 55% in size
#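 40 nM FBPA preincubated 10 min at RT with compound (up to 57.5 uM final), then substrate plus GAPDH/TPI/NAD/arsenate coupling and diaphorase/resazurin added. Fluorescence read after 20 min at RT, 525/598 nm.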
# RE007 growth inh = less growth of the S. pombe RE007 Vpr strain | S. pombe RE007 Vpr strain, BacTiter-Glo ATP luminescence, 24 h | Potency, µM (series often up to 92.2 µM), for the others: at the top dose activity change, negative = less growth, hits mostly inhibitors | 0.21% of 360,000 active; active = well fitted falling curve with a large enough effect; inconclusive = small, poorly fitted or top-dose-only effect; inactive = no such curve, though single readings can be large or run the other way; also: nearly all actives have a fitted effect of over 50% in size
#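 Fission yeast RE007 carrying one integrated HIV-1 vpr copy, seeded at OD 0.01 in PMG+AL medium with 23 nL pinned compound. Grown 24 h at 30 degrees; viability read by BacTiter-Glo luminescence after 5 min.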
# Sm TGR inh = blocks Schistosoma mansoni thioredoxin glutathione reductase. Q962Y6. purified TGR, DTNB reduction, TNB absorbance 405 nm. Potency, µM (top dose mostly 114 µM), for the others: at the top dose activity change, negative = inhibition, actives largely listed as inhibitors. 3% of 360,000 active; also: nearly all actives have a fitted effect of over 60% in size
#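 Kinetic colorimetric format: TGR-catalysed, NADPH-driven DTNB reduction monitored via TNB absorbance. Enzyme dispensed at 20 nM; compound exposure 15 min at room temperature before reaction start.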
# Tb PYK inh = T. brucei pyruvate kinase inhibition | 0.12% of 410,000 active | Potency, µM (series often up to 76.8 µM), without a hit: at the highest dose activity, negative = inhibition, usual class: inhibitors | Q57TT1 | TbPYK enzyme, Kinase-Glo Plus ATP luminescence, 45 min | AID 624173; also: nearly all actives have a fitted effect of over 50% in size
#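 Luminescence from Kinase-Glo Plus, added after a 45-minute room-temperature reaction, served as the end-point read-out. The enzyme and substrate were preincubated with compound before ADP (130 uM final) initiated turnover. Concentration-effect curves came from normalized qHTS data.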
# Active calls of the source: *; ? = inconclusive; / = not tested or not shown; [ ] = another dose, or the depositor's remark. Unless noted, calls follow the shape of the dose curve; as a rule, active = well fitted curve in the direction sought with a large enough effect; inconclusive = small, poorly fitted or top-dose-only effect, or another doubt; inactive = no such curve, though single readings can be large; an effect the other way counts as inactive or inconclusive. % is scaled to controls: 0 for no effect and ±100 for the full control effect; potency is read from the fitted curve at half-maximal effect.
SMILES,LmPK inhibitor,FBPA Giardia inh,RE007 growth inh,Sm TGR inh,Tb PYK inh
CCOC(=O)N1C(=O)[C@@](CC)(c2ccccc2)N1C(=O)OCC,0%,-6%,7%,?,-10%
COc1ccccc1N1CCN(C(c2cc3ccc(C)cc3[nH]c2=O)c2nnnn2C2CCCC2)CC1 (stereo unspecified),5%,28µM*,18%,?,-3%
CCn1c(=N)n(CC(=O)c2cccc([N+](=O)[O-])c2)c2ccccc21,-2%,4%,-10%,7%,3%
Cc1ccc(S(=O)(=O)Nc2cc(-c3nn(C)c(=O)c4ccccc34)ccc2N2CCOCC2)cc1,-10%,-9%,-7%,56µM*,-9%
COc1cc(OC)c(OC)cc1/C=C(\C#N)C(=O)NCc1cccs1,-1%,-5%,8%,-5%,2%
O=C(N/N=C/c1ccc(N2CCOCC2)o1)c1ccccc1[N+](=O)[O-],-8%,-11%,7%,8.9µM*,?
CC(C)CC(c1nnnn1Cc1ccco1)N1CCN(c2cccc(Cl)c2)CC1 (stereo unspecified),10%,-2%,-17%,-28%,-11%
O=C(O)c1ccc(S(=O)(=O)N[C@@H](Cc2ccc(O)cc2)C(=O)O)cc1,/,12%,/,45µM*,/
CCCCC1=CC2=CC(=O)C(C)(OC(=O)CCc3ccccc3)C(=O)C2=CO1 (stereo unspecified),-7%,0%,6%,45µM*,-22%
CCOC(=O)c1n[nH]n2c1nc(=S)c1ccccc12,-19%,-5%,0%,11µM*,-17%
CCCCc1cc(=O)oc2cc(C)cc(OC(C)C(=O)NCC3CCC(C(=O)O)CC3)c12 (stereo unspecified),1%,23%,1%,-2%,4%
COc1ccc(NC(=O)[C@@H](NC(=O)N2C[C@H]3C[C@@H](C2)c2cccc(=O)n2C3)C(C)C)cc1,-8%,-1%,7%,3%,4%
CCn1c(=O)c([N+](=O)[O-])c(Cl)c2ccccc21,0%,-3%,-12%,0.79µM*,-11%
OCCC1CN(Cc2c(O)ccc3ccccc23)CCN1CCc1ccccc1 (stereo unspecified),7%,20µM*,-17%,0.63µM*,-12%
Cc1ccc2[nH]c3c(c2c1)CN(C(=O)CN1CC(C)OC(C)C1)CC3 (stereo unspecified),2%,?,-1%,40µM*,1%
NC(=O)c1c(NC(=O)CSc2nnc(-c3ccccc3)n2CC2CCCO2)sc2c1CCC2 (stereo unspecified),-1%,3%,5%,28µM*,0%
Cc1ccc(S(=O)(=O)C(CNC(=O)C(=O)NCCc2ccc(Cl)cc2)c2ccco2)cc1 (stereo unspecified),/,/,/,?,0%
COc1ccc(N2C(=O)CC(Sc3nc4ccccc4s3)C2=O)cc1OC (stereo unspecified),3%,5%,-25%,8.9µM*,-18%
Cc1ccccc1NC(=O)C1CC(=O)n2ncnc2N1 (stereo unspecified),-1%,-4%,-8%,35µM*,-1%
CC(=O)Nc1cccc(C(=O)/C=C/c2ccco2)c1,-1%,-7%,-10%,28µM*,-15%
COc1ccccc1CCC(=O)OCC(=O)N1c2ccccc2NC(=O)C1(C)C,/,/,2%,-3%,-2%
COc1ccc(-c2oc3ncn4nc(-c5ccc(Cl)cc5)nc4c3c2-c2ccc(OC)cc2)cc1,/,/,/,3%,-1%
O=C(N/N=C/c1cc(Br)c(Br)o1)c1cccnc1,-6%,?,-2%,28µM*,-18%
O=C(Nc1cccnc1)c1ccc(NS(=O)(=O)c2cc([N+](=O)[O-])ccc2Cl)cc1,7%,-12%,0%,32µM*,2%
CN(C)CC(CCC(CN(C)C)C(=O)c1ccccc1)C(=O)c1ccccc1 (stereo unspecified),0%,-12%,1%,2µM*,-4%
SMILES,LmPK inhibitor,FBPA Giardia inh,RE007 growth inh,Sm TGR inh,Tb PYK inh
C[n+]1cccc(C2C(C#N)=C(N)Oc3c2ccc2ccccc32)c1 (stereo unspecified),-4%,?,-13%,40µM*,-3%
CC(C)C(OC(=O)c1ccco1)C(=O)NCc1ccc2c(c1)OCO2 (stereo unspecified),-1%,/,-11%,4%,2%
Cc1ccc(C(=O)N/C(=C\c2ccc(-c3ccccc3[N+](=O)[O-])o2)C(=O)NCCN(C)C)cc1,-9%,5µM*,7%,1.4µM*,-1%
Cc1ccc(/C=C/C(=O)O)cc1S(=O)(=O)NCc1ccco1,-2%,-2%,-21%,32µM*,3%
O=C(NC(=S)Nc1ccc(Cl)c(C(=O)O)c1)c1ccco1,-4%,?,18%,45µM*,-2%
Cc1ccc(NCc2n[nH]c(=S)n2-c2cccc(Cl)c2)cc1,?,0%,-8%,6%,3.5µM*
Cc1ccc(C(=O)NC(=S)Nc2ccc(N3CCOCC3)cc2)cc1C,3%,-11%,-6%,-27%,2%
CC(C)(C)N1C(=O)c2ccc(C(=O)NCc3ccco3)cc2C1=O,6%,3%,-15%,25µM*,-9%
COC(=O)c1cc(Sc2c(Cl)cccc2Cl)ccn1,1%,0%,16%,/,-8%
CCOc1cc(NC(=S)NCC2CCCO2)c(OCC)cc1NC(=O)CC (stereo unspecified),5%,0%,0%,-28%,1%
CC(C)CN(Cc1c(O)ccc2ccccc12)CC(C)C,0%,-12%,-27%,/,-1%
CCOc1cc(/C=C2/COc3ccccc3C2=O)ccc1OCC(=O)N(C)C,1%,-2%,-8%,32µM*,-3%
O=[N+]([O-])c1ccc(Nc2ccc3ccccc3c2)nc1,9%,-3%,14%,0%,-14%
COc1ccc(NC(=O)CC2C(=O)N(c3ccccc3)C(=O)N2Cc2ccco2)cc1 (stereo unspecified),4%,5%,2%,-13%,2%
CCS(=O)(=O)c1nc(S(=O)(=O)c2ccc(C)cc2)c(NCc2ccccn2)s1,17%,-1%,-3%,1%,1%
S=C(NCc1cccnc1)Nc1ccc(Cl)cc1,0%,8%,-10%,40µM*,-4%
CCNS(=O)(=O)c1ccc(CCC(=O)NCCc2ccc(OC)cc2)cc1,-2%,7%,18%,6%,-8%
COc1ccccc1NC1=C(Cl)C(=O)N(c2ccccc2)C1=O,6%,-5%,/,-6%,-1%
O=C(NCCCO)c1ccc2[nH]c3ccccc3c2c1,-3%,3%,3%,4%,-6%
CC(=O)N(c1ccc(Cl)cc1)c1cn(C(C)=O)c2ccccc12,4%,3%,6%,7%,-2%
Cc1ccc(N2CCN(CC3CC=CCC3)CC2)cc1 (stereo unspecified),-3%,-3%,0%,0%[11.4 µM],3%
O=C(O)CN1C(=O)C=CC1=O,/,/,-4%,/,-20%
O=C1OC2(CCCCC2)CC2=C1C1O[C@](CCCCN3C(=O)c4ccccc4C3=O)(Cc3ccccc31)O2,-5%[11.5 µM],2%[12.9 µM],/,?,/
COC(=O)N1C(=O)[C@](c2ccccc2)(C2CCCCC2)N1C(=O)OC,0%,2%,-8%,5µM*,-7%
